Most compounds without a hit are left out; they make up all but 11% or so of the library.
HEK293 tox = cytotoxic compounds in HEK 293 cells; HEK 293 viability, ATP luminescence (CellTiter-Glo), 48-72 h; Potency, µM (highest dose often 115 µM), without a hit: at the top dose activity change, negative = cytotoxicity, most hits filed as inhibitors; 94,000 compounds, 6.6% hits; note: % is set by controls: 0 for no effect and ±100 for the full control effect; nearly all actives have a fitted effect of over 60% in size
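Pintool-delivered compounds were incubated with HEK 293 cells (250 cells/well) at 37 degree Celsius for 48 or 72 hr. ATP-dependent luminescence (CellTiter-Glo) then reported remaining viable cells.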
hNpr1 antagonist = human Npr1 receptor antagonism | HEK293 hNpr1 GloSensor cGMP, ANP-stimulated luminescence | Potency, µM (titrated, usually from 46.3 µM), inactives show top-dose activity change, negative = inhibition, actives largely listed as inhibitors | 76,000 compounds, 1.6% hits | AID 1347048; calls by dose curve; note: % is set by controls: 0 for no effect and ±100 for the full control effect; nearly all actives have a fitted effect of over 60% in size
Target sequence (P16066 whole entry, looked up): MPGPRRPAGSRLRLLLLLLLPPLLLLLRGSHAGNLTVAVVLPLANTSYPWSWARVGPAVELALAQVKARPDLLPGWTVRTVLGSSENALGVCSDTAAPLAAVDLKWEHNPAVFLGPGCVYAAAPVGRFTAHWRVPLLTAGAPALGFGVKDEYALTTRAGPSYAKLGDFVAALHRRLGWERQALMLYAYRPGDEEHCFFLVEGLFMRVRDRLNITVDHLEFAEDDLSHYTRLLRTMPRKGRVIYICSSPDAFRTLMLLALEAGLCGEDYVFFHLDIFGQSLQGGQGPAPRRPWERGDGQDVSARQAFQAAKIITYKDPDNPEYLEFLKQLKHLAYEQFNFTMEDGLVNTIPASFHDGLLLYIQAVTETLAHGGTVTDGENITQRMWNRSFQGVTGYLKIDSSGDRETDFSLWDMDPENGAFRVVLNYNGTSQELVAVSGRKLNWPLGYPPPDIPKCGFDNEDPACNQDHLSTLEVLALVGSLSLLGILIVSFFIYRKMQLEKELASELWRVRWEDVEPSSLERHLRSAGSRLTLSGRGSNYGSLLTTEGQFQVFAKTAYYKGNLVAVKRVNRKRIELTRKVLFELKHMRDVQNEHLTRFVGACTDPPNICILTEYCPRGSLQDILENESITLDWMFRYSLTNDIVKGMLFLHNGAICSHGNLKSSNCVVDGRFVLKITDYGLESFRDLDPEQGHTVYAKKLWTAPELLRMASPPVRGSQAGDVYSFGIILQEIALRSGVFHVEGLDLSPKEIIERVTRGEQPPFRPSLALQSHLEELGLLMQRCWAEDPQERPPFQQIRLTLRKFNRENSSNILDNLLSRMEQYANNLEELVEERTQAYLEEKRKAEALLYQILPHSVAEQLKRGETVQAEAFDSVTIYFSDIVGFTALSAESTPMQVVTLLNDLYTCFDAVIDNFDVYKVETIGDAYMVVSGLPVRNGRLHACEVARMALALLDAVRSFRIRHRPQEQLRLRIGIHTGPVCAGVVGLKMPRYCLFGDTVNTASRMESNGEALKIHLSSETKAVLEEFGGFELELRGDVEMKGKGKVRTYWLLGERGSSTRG
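Compound pre-incubated 30 min at room temperature on GloSensor-loaded HEK293 cells stably carrying hNpr1 and the pGS-40F cGMP biosensor. Stimulation uses hNppA at 0.1 nM final; luminescence is taken at baseline and 20 min post-agonist.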
FLuc inh-1 = Photinus pyralis luciferase inhibition; Potency, µM (top dose mostly 115 µM), actives largely listed as inhibitors; P08659; purified P. pyralis luciferase, luminescence, biochemical; 76,000 compounds, 2.5% hits; note: % is set by controls: 0 for no effect and ±100 for the full control effect; nearly all actives have a fitted effect of over 65% in size
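Luminescence read by CCD imager after adding enzyme (10nM final) to wells holding compound, titrated in qHTS. Substrates 10uM each D-luciferin and ATP; buffer 50mM Tris acetate pH 7.5, 10mM Mg acetate, Tween-20, BSA.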
3T3 cytotox = kills NIH 3T3 cells; AID 1345082; NIH 3T3 viability, CellTiter-Glo ATP luminescence, 48-72 h; Potency, µM (doses to about 96.7 µM), inactives show top-dose activity change, negative = cytotoxicity, hits mostly inhibitors; 94,000 compounds, 4.3% hits; note: % is set by controls: 0 for no effect and ±100 for the full control effect; nearly all actives have a fitted effect of over 55% in size
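First NIH 3T3 cells are plated at 400 cells/well; next compound is pinned in; then plates incubate 48 or 72 hr at 37 °C; finally CellTiter-Glo is added and luminescence read after 10 min.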
FLuc SDR -ATP = binders stabilizing firefly luciferase, without ATP. shares compounds with FLuc inh-1. Potency, µM (series often up to 32.7 µM), without a hit: at the highest dose activation (signal gain), most hits filed as activators. Purified FLuc-C-HiBiT, Nano-Glo HiBiT luminescence, no ATP. 1,300 compounds, 7.8% hits; note: nearly all actives have a fitted effect of over 55% in size
FLuc SDR ATP = stabilizes firefly luciferase with ATP present; purified FLuc-C-HiBiT + ATP, HiBiT complementation luminescence; AID 1963319; Potency, µM (doses to about 32.7 µM), inactives show at the highest dose activation (gain of signal), hits mostly activators; 1,300 compounds, 8.7% hits; shares compounds with FLuc inh-1;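 note: signal reports ligand binding via conformational change of the enzyme rather than luciferase catalysis; % of control where 0% means no effect; nearly all actives have a fitted effect of over 55% in size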
FLuc inh-2 = inhibitors of firefly luciferase enzymatic activity; Potency, µM (series often up to 32.7 µM), for the others: top-dose activity change, negative = inhibition, actives largely listed as inhibitors; purified FLuc-C-HiBiT enzyme, luciferin luminescence; 1,300 compounds, 42% hits; shares compounds with FLuc inh-1; note: % is set by controls: 0 for no effect and ±100 for the full control effect; nearly all actives have a fitted effect of over 70% in size
Active calls of the source: *; i = inactive; ? = inconclusive; nt = no result shown; [ ] = another dose, or the depositor's remark. Unless noted, calls come from the whole dose curve; as a rule, active = well fitted curve in the direction sought with a large enough effect; inconclusive = small, poorly fitted or top-dose-only effect, or another doubt; inactive = no such curve, though single readings can be large; an effect the other way counts as inactive or inconclusive. Potency is the fitted concentration of half-maximal effect.

SMILES | HEK293 tox | hNpr1 antagonist | FLuc inh-1 | 3T3 cytotox | FLuc SDR -ATP | FLuc SDR ATP | FLuc inh-2
O=C(Cn1ccn2nc(-c3ccccc3)c(CO)c2c1=O)Nc1cccc(Br)c1 | ? | -20.5% | i | -25.5% | nt | nt | nt
CCC1=C(C(=O)OC)C(c2cccc(F)c2)N2C(CC(=O)NCC3CCCO3)=CSC2=N1 (centres undefined) | -13.1% | -14.9% | i | -14.1% | nt | nt | nt
O=C(NCc1nnc2ccc(-c3ccc(F)cc3)nn12)c1ccoc1 | -1.2% | 4.8% | i | -10.5% | nt | nt | nt
COCCNC(=O)C1(C)CN(Cc2ccccc2)Cc2ccc(Nc3ccccc3)nc21 (centres undefined) | ? | -1.6%[70.6 µM] | i | ? | nt | nt | nt
Clc1ccccc1Cc1cn2cc(-c3ccccc3)nc2s1 | nt | nt | nt | nt | ? | ? | 0.442µM*
COc1ccc(-c2[nH]nc3ncc(C(=O)N4CC(O)C4)nc23)c(C)c1 | ? | -2.7%[70.6 µM] | i | 7.94µM* | nt | nt | nt
COc1ccc(OC)c(CN2CCCn3nc(C)c(-c4ccnn4C(C)C)c32)c1 | ? | -17.9%[70.6 µM] | i | -17.7%[138 µM] | nt | nt | nt
Cc1ccc(-n2nc(C)c([C@H]3C=C[C@@H](OC(=O)Nc4cccc(C(F)(F)F)c4)C3)c2C)cc1Cl | 31.6µM* | ? | 11.2µM* | ? | 14.0% | 12.5% | -9.2%
COc1ccc(C(=O)N2CCCN(c3cc(-c4ccc(F)cc4)[nH]n3)CC2)cc1 | ? | ? | i | ? | nt | nt | nt
CCC(=O)NCCC1CCN(C(=O)Nc2ccc(C)cc2)CC1 | 11.5% | -1.0% | 12.6µM* | i | ? | ? | ?
O=C1Nc2ccccc2CC12CCN(Cc1cncs1)C2 (centres undefined) | 4.1%[172 µM] | 3.0%[70.6 µM] | i | -1.1%[138 µM] | nt | nt | nt
N#Cc1cccnc1-c1cccc(C(=O)NCCNC(=O)Cc2ccccn2)c1 | -16.3% | nt | nt | -10.9% | nt | nt | nt
COc1ccc(-n2ncc3c(NC4CCCC4)ncnc32)cc1 | nt | nt | nt | nt | ? | ? | 1.76µM*
CN1CCN(c2cc(=O)c3ccnc(Nc4ccc(F)c(Cl)c4)c3o2)CC1 | ? | 1.9%[70.6 µM] | i | 100µM* | nt | nt | nt
O=[S+]1([O-])NC2(CCN(Cc3cccc4ccccc34)C2)CNc2ccccc21 (centres undefined) | 39.8µM* | ? | i | ? | nt | nt | nt
Cc1c(C(=O)Nc2ccc(C(=O)O)cc2)nnn1-c1ccccc1 | nt | nt | nt | nt | 7µM* | 0.0785µM* | 0.0785µM*
Cc1ccc(C(=O)Nc2ccc(-c3nc4ccccc4s3)cc2C)cc1C | nt | nt | nt | nt | 9.1% | 8.9% | -5.1%
CCc1cccc(NC(=O)C2CCN(C(=O)c3ncn4c3COC(c3ccc(OC)cc3)C4)CC2)c1 (centres undefined) | -4.1% | 0.6% | ? | -2.1% | nt | nt | nt
O=C(Nc1ccc(Cl)cc1)NC1CCCN(CCn2nc3n(c2=O)CCCC3)C1 (centres undefined) | -4.9% | nt | nt | -29.2% | nt | nt | nt
COc1ccccc1-c1cccc(C(=O)N2CCC[C@H]2C(=O)NC2CCCC2)c1 | -7.3% | nt | nt | -4.3% | nt | nt | nt
CCOc1ccc(-c2cn3nc(CC(C)C)sc3n2)cc1 | nt | nt | nt | nt | 25.7% | 15.5% | 4.95µM*
O=C([C@@H]1C[C@H](Oc2cccnc2)CN1C(=O)C1CCCCC1)N1CCCC1 | i | nt | nt | i | nt | nt | nt
Cc1noc(C2CC3(CCN(C(=O)CC4CCCCC4)CC3)CN2C)n1 (centres undefined) | ? | nt | nt | -26.0% | nt | nt | nt
CCCOc1cc(C)c2c(c1C)C[C@H](C(C)C(=O)N1CCN(CC(=O)O)CC1)CC2 (some centres undefined) | ? | 3.4%[70.6 µM] | i | ? | nt | nt | nt
CC(C)CNC(=O)CN1CCOc2c(O)cc(-c3cccc(Cl)c3)cc2C1 | ? | -21.2% | i | ? | nt | nt | nt
SMILES | HEK293 tox | hNpr1 antagonist | FLuc inh-1 | 3T3 cytotox | FLuc SDR -ATP | FLuc SDR ATP | FLuc inh-2
CCC(C(=O)NCCn1ccn2nc(-c3ccc(OC)cc3)cc2c1=O)c1ccccc1 (centres undefined) | ? | -16.9% | 8.91µM* | ? | 25.3% | 14.4% | ?
COc1cccc(-c2cc3c(=O)n(CCNC(=O)C4CCN(C(C)=O)CC4)ccn3n2)c1 | i | 6.1% | 14.1µM* | -5.5% | ? | ? | ?
O=C(Nc1ccc(Cl)cc1)Nc1ccc2n(c1=O)C[C@H]1C[C@@H]2CN(C(=O)c2ccc3ccccc3c2)C1 | 28.2µM* | -23.4% | 14.1µM* | 39.8µM* | 12.5% | 8.2% | ?
Cc1ccc(-c2cc3c(=O)n(CCNC(=O)c4ccoc4)ccn3n2)cc1C | ? | -12.1% | 7.08µM* | ? | 24.8% | 17.0% | ?
CCOCCCNC(=O)C1CCCN1Cc1ccc(-c2cncnc2)cc1 (centres undefined) | i | nt | nt | -4.2% | nt | nt | nt
Cc1cccc(NC(=O)C2CCN(C(=O)c3ncn4c3COC(c3ccccc3)C4)CC2)c1 (centres undefined) | 5.3% | -27.6% | 3.16µM* | 1.4% | 15.0% | 1.97µM* | 2.48µM*
O=C(c1c[nH]c2ccccc12)N1CCC2(CC1)CNS(=O)(=O)c1cccnc1O2 | -16.6% | nt | nt | -13.7% | nt | nt | nt
O=C1CC2(CCN(CC3CC3)CC2)Oc2ccccc21 | ? | 35.5µM* | 7.94µM* | ? | 16.5%[49.3 µM] | ? | ?
CCC1(O)CCC12CCN(C(=O)c1ccc(OC)nc1)CC2 (centres undefined) | -6.9% | nt | nt | -29.1% | nt | nt | nt
COc1ccc(-c2nc3ccccc3s2)cc1NC(=O)c1ccccc1F | nt | nt | nt | nt | 15.0% | 7.2% | -15.5%
O=C(NCCNC(=O)c1cccc(-c2ccsc2)c1)c1ccc(Cl)cc1 | -24.7% | nt | nt | 2.9% | nt | nt | nt
O=C(c1ccccc1)N1CCC(n2cc(-c3nc(-c4ccccc4)no3)nn2)CC1 | ? | 0.0% | i | 39.8µM* | nt | nt | nt
O=C(NCCc1ccccc1)c1cn2cc(-c3ccc(C(F)(F)F)cc3)sc2n1 | -4.2% | nt | nt | -12.0% | nt | nt | nt

Screening data (PubChem BioAssay)
